55 compounds from PubChem BioAssay AID720553 (National Center for Advancing Translational Sciences (NCATS), 2013) can be followed below.

Each structure is given as a SMILES string. Screen size: about 340,000 compounds; about 3,300 (0.97%) were called active.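 Rule for the calls: active = maximum activity change below -70%; inconclusive = maximum activity change from -70% to -50%; inactive = maximum activity change above -50%.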 For the sample, actives were picked, then their nearest neighbours and some compounds at random.
% is set by controls: 0 for no effect and ±100 for the full control effect.

This experiment deals with Potassium voltage-gated channel subfamily H member 2, brain isoform KCNH2 3.1 (human). The experiment can be described thus: qHTS for Inhibitors of KCHN2 3.1: Mutant qHTS. The following applies: U2OS KCNH2 3.1, thallium flux FluxOr; hits give low values. The text has this:
Many antipsychotic drugs that inhibit the neurotransmitter dopamine also bind to hERG1 channel which might help explain their antipsychotic activity but also produces cardiac side effects. The discovery of the novel KCNH2 3.1 isoform offers a potential new target for the development of antipsychotic drugs without cardiac side effects. This proposal will use a high throughput thallium flux assay developed for KCNH2 to screen compounds that modulate the activity of KCNH2 3.1. The wild type KCNH2 channel will also be screened in parallel to help define the selective modulators of this KCNH2 3.1 potassium channel. The resulting compounds will be validated in electrophysiology experiments. The availability of animal models will allow future testing in vivo for effects on memory and other aspects of animal physiology linked with psychosis. NIH Chemical Genomics Center [NCGC] NIH Molecular Libraries Probe Centers Network [MLPCN] MLPCN Grant: MH096539 Assay Submitter (PI): James Barrow, Johns Hopkins University, Lieber Institute for Brain Development
U2OS cells were resuspended in cell media containing 10% fetal calf serum (FCS) at a concentration of 2 million cells / mL. The solution was treated with the mutant (3.1) virus at 1.77 x 10^8 / mL and allowed to incubate at room temperature in the dark. After 4 hours of incubation, DMEM + 10% fetal bovine serum (FBS) was added to the cell solution. Three microliter was then dispensed into a 1536 tissue culture treated black assay plates which were incubated overnight at 37 C. Two microliter of loading buffer (HBSS + HEPES + Red40 dye quencher + FluxOr dye) was added and the assay plates were incubated for 45 min at room temperature in the dark. […] A stimulation buffer was added to the plate and the second kinetic read (2 min) was obtained. The rate constant was calculated from the kinetic reads and normalized to the positive and negative DMSO controls.
In general terms: Quantitative high-throughput screening tests each substance at several concentrations.
`O=C(N/C(=C\c1ccc([N+](=O)[O-])cc1)C(=O)N1CCOCC1)c1cccc(Br)c1`: the activity change was -83.4% (active).
For the compound `CC(C)c1ccc(-c2noc(C3CCCN(S(C)(=O)=O)C3)n2)cc1` (stereo not given), the activity change was -21.4% (inactive).
For the compound `Cc1cccc(C(=O)C(O)(c2ccccc2)C2CCCCC2=O)c1` (stereo not given), the activity change is -14.9% (inactive).
For `Cc1cc(N/N=C/c2ccccc2F)c2ccccc2n1` the value was -142% (active); for `CC(C)(C)c1ccc(C(=O)NCc2nnc(SCC(=O)N3CCCc4ccccc43)n2-c2ccccc2)cc1`, -6.73% (inactive).
With `Cc1ccc(S(=O)(=O)N(C)C)cc1NC(=O)/C=C/c1cccs1` the figure was -14.2% (inactive).
For `CCCc1ccc(OCC(O)CN2CCN(C(=O)OCC)CC2)cc1` (stereo not given) the value was -6.68% (inactive).
For the compound `O=C(COC(=O)c1cncc(Br)c1)Nc1ccc(S(=O)(=O)N2CCOCC2)cc1`, the activity change is -6.79% (inactive).
With `COc1ccc(NC(=O)CN(C)C(=O)c2cccc(S(=O)(=O)N3CCN(c4ccccc4)CC3)c2)cc1` the figure was -101% (active); with `CC1CCc2[nH]c3ccc(C(=O)N(C)CC(=O)Nc4cccc(F)c4)cc3c2C1` (stereo not given), 13.3% (inactive); with `CCOc1ccc(-c2nc(N)ncc2-c2ccccc2OC)c(O)c1`, -18.2% (inactive).
With `CN1CCn2cnc(C(=O)NCC(=O)OC(C)(C)C)c2C1=O` the figure was 8.04% (inactive); with `O=C1CC[C@H](O)CCN1[C@H](CSc1ccc(Br)cc1)Cc1ccccc1`, 8.81% (inactive); with `Cc1ccc(NC(=O)c2ccn(C(=O)Nc3ccccc3)n2)c(C)c1`, 11.1% (inactive).
As for `S=C(NN=Cc1ccccn1)Nc1ccccn1`, the activity change is -6.69% (inactive).
For `O=C(Nc1nncs1)c1ccccc1NS(=O)(=O)c1cccs1` the value was -71.4% (active); for `CC(C)NC(=O)Nc1ccc2c(c1)C(=O)N([C@H](C)CO)C[C@H](C)[C@@H](CN(C)Cc1ccc(C(F)(F)F)cc1)OCCCC[C@@H](C)O2`, -29.9% (inactive); for `CCCCCCC(O)(CCN1CCCCC1)c1ccccc1` (stereo not given), -21.6% (inactive).
For `COc1ccc(OC)c(C(=O)NC2CCCc3c2cnn3-c2cc(C)cc(C)c2)c1` (stereo not given) the value was -6.38% (inactive).
With `COc1ccc(OC)c(NC(=O)C2CCCN2S(=O)(=O)c2ccc3c(c2)CC(C)N3C(C)=O)c1` (stereo not given) the figure was 12.8% (inactive); with `Cc1cc2oc(=O)cc(CN(C)Cc3ccc(OC(F)F)cc3)c2cc1Cl`, -76% (active).
Regarding `CCNC(=O)COc1cc(C)c(Br)c(C)c1`, the activity change is -198% (active).
With `CC1(C)Cc2cccc(OCC(N)=O)c2O1` the figure was -6.48% (inactive).
With `CC(OC(=O)c1ccc(NC(=O)CC#N)cc1)C(=O)Nc1ccc(S(=O)(=O)N2CCCC2)cc1` (stereo not given) the figure was 8.99% (inactive); with `CCC(C)NC(=O)c1ccc(N2CCC3(CC2)OCCO3)c([N+](=O)[O-])c1` (stereo not given), 15.4% (inactive).
`N#Cc1c(NC(=O)CSc2nc3ccccc3c(=O)n2Cc2ccco2)sc2c1CCCC2`: the activity change was -19.1% (inactive).
For `COc1ccc(N2CC(NS(=O)(=O)c3ccc4ccccc4c3)CC2=O)cc1` (stereo not given) the value was -102% (active); for `C/C(COc1ccccc1)=N\NC(=O)c1nnn(-c2nonc2N)c1-c1ccc(C)cc1`, 1.24% (inactive); for `COc1ccccc1NC(=O)CCN1CCN(c2ccc(Cl)cc2)CC1`, -5.85% (inactive).
With `CCOC(=O)c1cc(-c2sc(NC(=O)c3ccccc3)nc2C)n(Cc2ccccc2)n1`, the activity change is -4.02% (inactive).
For `CCc1cc(-c2nnn(CCC3COCCO3)c2CC)ccc1-c1cn(Cc2ccc3ccccc3c2)nn1` (stereo not given) the value was 0.058% (inactive); for `CNC(=O)c1ccc(CN(C)C(=O)c2cc(C3CC3)nc3c2cnn3C(C)C)cc1`, 6.55% (inactive); for `CC1CN(C(=O)CCC(=O)NCCCN2CCC(Cc3ccccc3)CC2)c2cc(Cl)ccc2O1` (stereo not given), -84.9% (active).
With `CCc1cc(C(=O)c2ccc(OC)cc2)c(NC(=O)CN2CCN(C)CC2)s1` the figure was -103% (active); with `CC1=C(C(=O)Nc2cccc(C(=O)NCC(C)c3ccccc3)c2)SCCO1` (stereo not given), 3.22% (inactive); with `CSc1ncc(C(=O)NCCCc2ccccc2)c(C)n1`, 17.9% (inactive).
For `CCOc1ccc(NC(=O)CN(C)C(=O)c2cccc(S(=O)(=O)N3CCCC3)c2)cc1OCC` the value was 0.537% (inactive); for `O=C(Nc1cc(S(=O)(=O)N2CCOCC2)ccc1OCC(F)(F)F)c1ccc(N2CCCC2=O)cc1`, -24.2% (inactive).
With `OCCC1CN(Cc2ccc(Oc3ncccn3)cc2)CCN1CCc1ccccc1` (stereo not given), the activity change was -3.13% (inactive).
Take `CSCCC(NC(=O)COc1ccccc1)C(=O)N1CCN(c2cccc(C(F)(F)F)c2)CC1` (stereo not given): the activity change was -70% (active).
`Cc1cccc(NC(=O)N(Cc2cc3cc(C)cc(C)c3[nH]c2=O)CC2COCCO2)c1` (stereo not given): the activity change was -19.5% (inactive).
With `CCOC(=O)C1CCCN(S(=O)(=O)c2ccc(-n3cnnn3)c(C)c2)C1` (stereo not given), the activity change is 10.1% (inactive).
With `CC(C)c1cc(C(=O)N(C)C2CCCN(Cc3ccccc3F)C2)n(C)n1` (stereo not given) the figure was -13.2% (inactive).
Take `CC1CCN(C(=O)CSc2nnc(-c3ccco3)n2N)CC1`: the activity change is 13.4% (inactive).
For the compound `NC(=O)Cc1nc2scc(-c3ccc(Cl)cc3)c2c(=O)[nH]1`, the activity change is -145% (active).
Consider `O=C(OCc1ccccc1)N1CCC2CC1c1ccc(-c3ccc4c(c3)OCO4)cc12` (stereo not given), for which the activity change was 6.28% (inactive).
With `CCCCN1CC(C)(C)[C@H](CC(=O)Nc2ccc(Br)cc2)C1=O` the figure was 5.46% (inactive); with `Cc1cc(Br)ccc1NC(=O)c1sc2ncn(CC(=O)N3CCN(c4ccccn4)CC3)c(=O)c2c1C`, -4.47% (inactive); with `O=C(COC(=O)CCc1c[nH]c2ccccc12)Nc1cccc(Cl)c1`, -6.53% (inactive).
Regarding `O=C(NCCN1CCOCC1)c1ccc2c(c1)N(Cc1cccc(Cl)c1)C(=O)c1ccccc1S2(=O)=O`, the activity change is 17.1% (inactive).
As to `CC1=C(C(=O)N(C)C)CC(CC(=O)NCCN2CCOCC2)C(=O)N1Cc1ccccc1` (stereo not given), the activity change was -16.9% (inactive).
For the compound `CCc1ccccc1OCC(=O)Nc1nnc(C2CC2)s1`, the activity change is -8.55% (inactive).
As to `CC(=O)Nc1ccc(NC(=O)CCCNC(=O)c2ccc(Cl)cc2)cc1`, the activity change is 7.78% (inactive).
On to `COc1ccc(-c2ccc(CN3C(CC(C)C)C(=O)N(Cc4cn(CC5CCCCC5)nn4)CCS3(=O)=O)cc2)cn1` (stereo not given), for which the activity change was -18% (inactive).
For `O=C(c1ccc(N2CCOCC2)c([N+](=O)[O-])c1)N1CCN(c2ccccc2F)CC1` the value was 1.08% (inactive).
